According to ChEMBL document CHEMBL1157539, “Thousands of chemical starting points for antimalarial lead identification” (Nature, 2010):

Key:
Format in all cases: functional
[1] = test system: Plasmodium falciparum; test: GSK_TCMDC: Inhibition of Plasmodium falciparum 3D7 in whole red blood cells, using parasite LDH activity as an index of growth. Test compounds present at 2uM
[2] = test system: Plasmodium falciparum; test: GSK_TCMDC: Inhibition of Plasmodium falciparum Dd2 in whole red blood cells, using parasite LDH activity as an index of growth. Test compounds present at 2uM
[3] = test system: HepG2; test: GSK_TCMDC: Percent inhibition of human HepG2 cell line. Test compounds present at 10uM.

Structure (SMILES)	Inhibition [1]	Inhibition [2]	Inhibition [3]
Cl.NC(=O)c1cccc(Nc2nccc(Nc3ccc(Oc4c(Cl)cccc4Cl)c(Cl)c3)n2)c1	93%	17%	2%
Br.CCCc1cccc(OC)c1OCCCON1C(N)=NC(N)=NC1(C)C	94%	97%	65%
Cc1cc(N2CCC(NS(=O)(=O)c3ccccc3)CC2)nc(Nc2cccc(C#N)c2)n1.O=C(O)C(F)(F)F	93%	29%	52%
CCOC(=O)Cn1ccc2c(NCc3ccccc3)nc(C)nc21	96%	0%	64%
CN1CCN(CCCSc2ccc3c(c2)ncn3-c2cc(OCc3ccccc3C(F)(F)F)c(C(N)=O)s2)CC1.O=CO	100%	86%	28%
O=C(CSc1nn(-c2ccccc2)c(=S)s1)c1c[nH]c2ccccc12	93%	68%	0%
Cc1cc(N(CCN2CCCCC2)CCN2CCCCC2)nc(Nc2ccc(Cl)cc2)n1.Cl	100%	79%	19%
O=C(O)C(F)(F)F.c1ccc(CN2CCC(NCc3ccc(-c4cccc(CNC5CCCC5)c4)cc3)CC2)cc1	100%	100%	55%
OC(CN1c2ccccc2Sc2ccccc21)CN(C1CCCCC1)C1CCCCC1 (stereo not given)	99%	96%	46%
Cc1cc(N[C@@H](CC(C)C)C(=O)NCc2cccc(F)c2)nc(Nc2ccccc2)n1.O=C(O)C(F)(F)F	100%	76%	0%
C=C(NC(=O)C1CCCCC1)C(=O)OC	93%	3%	15%
Cc1cc(NC(c2ccc(Cl)cc2)c2ccc3cccnc3c2O)no1 (stereo not given)	88%	26%	50%
CCN(CCCN1CCCCC1)c1cc(C)nc(Nc2ccc(Cl)cc2)n1.Cl	100%	82%	23%
Cc1cccc(CNc2nc(C)cc(NCCC(=O)NCc3cccc(F)c3)n2)c1.O=C(O)C(F)(F)F	84%	13%	23%
COc1cccc(-c2nc3c(N4CCN(c5ccncc5)CC4)cccc3n2CC2CCCCCN2)n1.O=C(O)C(F)(F)F (stereo not given)	91%	31%	12%
Cc1cc(NCCc2ccccc2)nc(NC(=N)Nc2cccc(Cl)c2)n1	100%	100%	24%
N#Cc1c(-c2ccccc2)cn2c1[nH]c(=O)c1ccccc12	92%	95%	0%
CC1CC(C)CN(CC(O)CNC(=O)Nc2ccc(Br)cc2)C1.O=C(O)C(F)(F)F (stereo not given)	94%	44%	13%
Cc1cc(NC(=O)NCCN2CCC(NS(=O)(=O)c3cccc(Br)c3)C2)c2ccccc2n1.O=C(O)C(F)(F)F (stereo not given)	99%	58%	0%
Cc1cnc(Nc2ccccc2)nc1N[C@@H](CCCN)C(=O)Nc1ccccc1.O=C(O)C(F)(F)F	100%	0%	0%
O=C(O)C(F)(F)F.OCCN1CCN(Cc2ccc(-c3cccc(-c4nc5cc(C(F)(F)F)ccc5[nH]4)c3)cc2)CC1	99%	83%	29%
O=C(/C=C/c1ccc(Cl)c(Cl)c1)NCCCCCN1CCC(NC(=O)Nc2ccc(Cl)c(C(F)(F)F)c2)CC1	99%	19%	76%
COc1ccc(-c2ccc3c(-c4cccc(S(C)(=O)=O)c4)cnc(N)c3c2)cc1	89%	12%	41%
CCCN(C(=O)c1ccccc1C)c1nnc(-c2ccccc2C)s1	90%	65%	16%
O=C1NC(=O)C(c2ccc(Cl)cc2)=C1Nc1cccc(S(=O)(=O)C(F)(F)F)c1	99%	51%	1%
COc1ccc(NC(=O)c2cc(NC(=O)C3(N)CC3)c(=O)n(Cc3ccc(C(N)=O)cc3)c2)cc1.O=C(O)C(F)(F)F	95%	72%	21%
CS(=O)(=O)c1ccc(CCNCc2ccc(-c3ccc(CN(C(=O)C4CC(=O)c5ccccc54)C4CCN(Cc5ccccc5)CC4)cc3)nc2)cc1.O=C(O)C(F)(F)F (stereo not given)	100%	49%	9%
COc1ccc(-c2csc(C(=O)NC3CCC(N4CCC(c5ccccc5C)CC4)CC3)c2)cc1 (stereo not given)	100%	99%	64%
CNC(=O)COc1ccc(Nc2nnc(-c3ccc(C)c(S(=O)(=O)NCC4CCCO4)c3)c3ccccc23)cc1 (stereo not given)	90%	68%	0%
COc1ccccc1CNC(=O)c1nn(-c2ccc(Cl)cc2)c(=O)c2ccccc12	100%	80%	0%
